{"source": "PubChem BioAssay AID1030", "about": "(National Center for Advancing Translational Sciences (NCATS), 2008)", "note": "In all, about 220,000 compounds went through this assay and about 16,000 (7.3%) were called active. Another 25% or so got no clear call; they are omitted. Shown is part of a subset that was picked to be rich in actives. A number with no mark means an inactive call. The call rests on the fitted dose curve; in most records, active means well fitted inhibition curve with a large enough effect (not every such curve was filed as active); inconclusive means small, poorly fitted or top-dose-only effect, or another doubt; inactive means no such curve, though single readings can be large or run the other way. Peptide text beside a SMILES is read from it. * marks the point of attachment. OPac = O=C(CO*)c1ccccc1; Bz = O=C(c1ccccc1)*"}
{"target": "Aldehyde dehydrogenase 1A1 (Homo sapiens) (UniProt P00352)", "sequence (P00352 whole entry, looked up)": "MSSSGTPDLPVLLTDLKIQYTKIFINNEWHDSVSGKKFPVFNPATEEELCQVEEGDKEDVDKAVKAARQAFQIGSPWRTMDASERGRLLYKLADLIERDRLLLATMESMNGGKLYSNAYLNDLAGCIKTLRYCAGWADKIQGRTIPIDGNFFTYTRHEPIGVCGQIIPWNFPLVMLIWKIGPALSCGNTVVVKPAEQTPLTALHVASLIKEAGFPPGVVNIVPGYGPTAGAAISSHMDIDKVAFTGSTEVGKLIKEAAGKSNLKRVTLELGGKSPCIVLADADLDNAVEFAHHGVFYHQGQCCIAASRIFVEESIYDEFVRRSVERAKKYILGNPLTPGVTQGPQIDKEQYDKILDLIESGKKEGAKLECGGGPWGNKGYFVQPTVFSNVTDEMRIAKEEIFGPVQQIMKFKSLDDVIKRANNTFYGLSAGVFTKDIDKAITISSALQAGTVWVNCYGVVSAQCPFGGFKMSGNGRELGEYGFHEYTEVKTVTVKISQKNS", "assay": "qHTS Assay for Inhibitors of Aldehyde Dehydrogenase 1 (ALDH1A1); further: potency means the concentration at half of the fitted maximal effect;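 on activity, negative = inhibition: plate controls were no enzyme wells and a reference inhibitor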", "conditions": "Purified ALDH1A1, NADH fluorescence, propionaldehyde substrate; series mostly up to 75.3 µM; activity, negative = inhibition: at the top concentration"}
{"smiles": "Cc1onc(C(=O)NCc2ccc(F)cc2)c1[N+](=O)[O-]", "activity, negative = inhibition": "17%"}
{"smiles": "O=C1NC(c2cccc(Cl)c2)Nc2ccccc21", "note": "(stereo unspecified)", "activity, negative = inhibition": "2.54%"}
{"smiles": "CCc1cc2c(SCC(=O)Nc3ncc(Cl)c(C)c3Cl)ncnc2s1", "activity, negative = inhibition": "13.2%"}
{"smiles": "N#C/C(=C(\\O)C(F)(F)F)c1nnc2n1CCCCC2", "Potency": "4.47 µM (active)"}
{"smiles": "CC(C)[C@H](NC(=O)c1ccc(F)cc1)C(=O)OCC(=O)NC(=O)c1cccn1C", "activity, negative = inhibition": "-0.435%"}
{"smiles": "CNC(=S)N1CCC(NC(=O)C(Cc2ccc(F)cc2)NC(C)=O)CC1", "note": "(stereo unspecified)", "activity, negative = inhibition": "0.163%"}
{"smiles": "Cc1ccc(NC(=S)N(CCCN2CCC(C)CC2)Cc2ccco2)cc1", "activity, negative = inhibition": "-7.69%"}
{"smiles": "O=C(Nc1cccc(Cl)c1)OCc1ccccn1", "activity, negative = inhibition": "5.51%"}
{"smiles": "C=CCn1c(COc2ccccc2C)nnc1SCC(=O)O", "activity, negative = inhibition": "-4.73%"}
{"smiles": "COc1ccccc1C(=O)NN1C(=O)C2C3C=CC(O3)C2C1=O", "note": "(stereo unspecified)", "Potency": "20 µM (active)"}
{"smiles": "O=C(c1ccc(F)cc1)n1cc(C(=S)N2CCOCC2)c2ccccc21", "Potency": "31.6 µM (active)"}
{"smiles": "O=C(/C=C/NCc1ccc(F)cc1)c1ccccc1", "activity, negative = inhibition": "5.27%"}
{"smiles": "O=C(O)c1n[nH]nc1-c1ccccc1", "activity, negative = inhibition": "-35.1%"}
{"smiles": "COc1ccc(C2c3[nH]c4ccccc4c3CCN2CCCn2cccn2)cc1C", "note": "(stereo unspecified)", "activity, negative = inhibition": "-9.04%"}
{"smiles": "C=CC1=C2C=C(C3CC3)N(CC(C)C)C=C2C(=O)C(C)(OC(=O)c2ccco2)C1=O", "note": "(stereo unspecified)", "activity, negative = inhibition": "-1.97% [at 13.5 µM]"}
{"smiles": "c1ccc2c(c1)OCCOCCOCCO2", "activity, negative = inhibition": "0.0347%"}
{"smiles": "COc1ccc(OCC(=O)NCCc2ccc(S(N)(=O)=O)cc2)cc1", "activity, negative = inhibition": "38.9%"}
{"smiles": "Cc1cc(C)cc(NC(=O)N2CCCCCCC2)c1", "activity, negative = inhibition": "-1.68%"}
{"smiles": "C/C(=C\\C(=O)c1ccccc1)Nc1cccc(O)c1", "activity, negative = inhibition": "-0.102%"}
{"smiles": "COc1ccc2[nH]cc(CCNc3nc(-c4cccc(NS(C)(=O)=O)c4)nc4ccccc34)c2c1", "activity, negative = inhibition": "-0.602%"}
{"smiles": "CCN(CC)Cc1nc2sc(C)c(C)c2c(=O)[nH]1", "activity, negative = inhibition": "-1.29%"}
{"smiles": "NS(=O)(=O)c1ccc(N2C(=O)C3C4CC(C(Br)C4Br)C3C2=O)cc1", "note": "(stereo unspecified)", "activity, negative = inhibition": "6.76%"}
{"smiles": "O=C(CN(Cc1ccccc1)C(=O)c1ccc2c(c1)OCCO2)NCc1ccc2c(c1)OCO2", "Potency": "0.631 µM (active)"}
{"smiles": "CN(C)S(=O)(=O)c1cc(NC(=O)CN2C(=O)NC3(CCCc4ccccc43)C2=O)ccc1Cl", "note": "(stereo unspecified)", "Potency": "12.6 µM (active)"}
{"smiles": "COc1ccc(NC(=S)N2CCCC(CO)C2)c(OC)c1", "note": "(stereo unspecified)", "activity, negative = inhibition": "4.06%"}
{"smiles": "COc1ccc(C(=O)Nc2cccc(S(C)(=O)=O)c2)cc1", "activity, negative = inhibition": "-3.62%"}
{"smiles": "COC(=O)CSc1nccc(-c2cccs2)n1", "activity, negative = inhibition": "9.49%"}
{"smiles": "Cc1ccc(C)n1NC(=O)c1ccc([N+](=O)[O-])cc1", "activity, negative = inhibition": "-2.92%"}
{"smiles": "Cc1ccc(NC(=O)N2CCC(c3nc4c(nnn4Cc4c(F)cccc4Cl)c(=O)[nH]3)CC2)cc1", "Potency": "15.8 µM (active)"}
{"smiles": "COC(=O)c1ccc(OCC(O)CN(CCO)CC(O)Cn2ccc3ccccc32)cc1", "note": "(stereo unspecified)", "activity, negative = inhibition": "3.59%"}
{"smiles": "CCOc1ccc(-c2ccc(SCC(=O)N3CCOCC3)nn2)cc1", "activity, negative = inhibition": "1.06%"}
{"smiles": "Nc1nc2c(ncn2[C@@H]2O[C@H](COP(=O)(O)OP(=O)(O)OP(=O)(O)O)[C@@H](O)C2O)c(=O)[nH]1", "note": "(stereo partly specified)", "activity, negative = inhibition": "4.41%"}
{"smiles": "CCOc1ccc(CN2CCN(Cc3ccon3)CC2CCO)cc1", "note": "(stereo unspecified)", "activity, negative = inhibition": "-7.29%"}
{"smiles": "O=C(CSc1nc(-c2ccccc2)cs1)Nc1cccc([N+](=O)[O-])c1", "activity, negative = inhibition": "5.7%"}
{"smiles": "CN(C)CCSc1nc(N)c2c3c(sc2n1)COC(C)(C)C3", "activity, negative = inhibition": "0.0923%"}
{"smiles": "CCOC(=O)CSc1nc2c(sc(=S)n2CCc2ccccc2)c(=O)n1Cc1ccco1", "Potency": "31.6 µM (active)"}
{"smiles": "O=C(CC1CCCCC1)NCc1ccco1", "activity, negative = inhibition": "3.04%"}
{"smiles": "Cc1cc(C)cc(N(CC(=O)NCCSCc2ccco2)S(C)(=O)=O)c1", "activity, negative = inhibition": "-2.35%"}
{"smiles": "O=C(/C=C/c1ccc(N2CCOCC2)cc1)c1ccccc1", "Potency": "31.6 µM (active)"}
{"smiles": "O=C(Nc1cccc(C(F)(F)F)c1)c1cnccn1", "activity, negative = inhibition": "4.04%"}
{"smiles": "COC(=O)c1sccc1NN1C(=O)c2ccccc2C1=O", "activity, negative = inhibition": "4.1%"}
{"smiles": "COc1ccc(CN2CCN(Cc3cn(C)nc3-c3ccccc3)CC2CCO)c(C)c1C", "note": "(stereo unspecified)", "activity, negative = inhibition": "-4.23%"}
{"smiles": "CCN(CC(=O)Nc1ccc(Cl)c(S(=O)(=O)N(C)C)c1)Cc1nc2ccccc2c(=O)[nH]1", "Potency": "25.1 µM (active)"}
{"smiles": "Cc1cc(/C=C2\\SC(=Nc3ccc(N4CCOCC4)cc3)N(C)C2=O)c(C)n1-c1cccnc1", "activity, negative = inhibition": "-3.64%"}
{"smiles": "CCOC(=O)CC1=CC(=O)Nc2ccccc2N1", "activity, negative = inhibition": "1.21%"}
{"smiles": "COc1cc(OC)nc(NC(=O)CCl)n1", "activity, negative = inhibition": "3.91%"}
{"smiles": "CCN(C(=O)COC(=O)c1c(NC(C)=O)sc(C)c1C)C1CCS(=O)(=O)C1", "note": "(stereo unspecified)", "activity, negative = inhibition": "-13.5%"}
{"smiles": "Cc1c(Cl)cnc(NC(=O)COC(=O)c2ccc(S(=O)(=O)NCc3ccco3)cc2)c1Cl", "activity, negative = inhibition": "-4.88%"}
{"smiles": "COc1ccc(OC)c(Cc2nnc(CCC(=O)NC3CCCC3)o2)c1", "activity, negative = inhibition": "-0.804%"}
{"smiles": "CCC(C)NC(=O)Cn1nc(C(F)(F)F)c2c1CCC2", "note": "(stereo unspecified)", "activity, negative = inhibition": "9.42%"}
{"smiles": "COc1ccc(-n2nc(C(=O)Nc3cc(OC)c(OC)c(OC)c3)c3ccccc3c2=O)c(OC)c1", "activity, negative = inhibition": "7.67%"}
{"smiles": "COc1cc(NC(=O)CN(C)S(=O)(=O)c2ccc3nc(C)sc3c2)cc(OC)c1", "activity, negative = inhibition": "-1.71%"}
{"smiles": "Cc1ccc(NC(=S)NC(=O)c2ccc(-c3ccccc3)cc2)c(C)c1", "Potency": "11.2 µM (active)"}
{"smiles": "CCCCC/C=C\\C/C=C\\CCCCCCCCCC(=O)NCC(=O)O", "activity, negative = inhibition": "10.8%"}
{"smiles": "Cc1ccc(-c2noc(CN3CCN(Cc4ccccc4)CC3)n2)cc1", "Potency": "28.2 µM (active)"}
{"smiles": "O=C(CN1CCN(c2ccc(O)cc2)CC1)Nc1cc(S(=O)(=O)N2CCOCC2)ccc1Cl", "Potency": "25.1 µM (active)"}
{"smiles": "NC(=O)C1CCN(Cc2nc3c(Br)cc(Br)cc3c(=O)[nH]2)CC1", "activity, negative = inhibition": "4.31%"}
{"smiles": "CN1C(=O)C(CC(=O)Nc2ccccc2)S/C1=N/c1nccs1", "note": "(stereo unspecified)", "activity, negative = inhibition": "1.45%"}
{"smiles": "Cc1onc(-c2c(Cl)cccc2Cl)c1C(=O)c1c[nH]c(C(=O)NC2CC2)c1", "activity, negative = inhibition": "2.22%"}
{"smiles": "COc1cc(CN2CCN(Cc3ccc(C)cc3)CC2)c([N+](=O)[O-])cc1OC", "Potency": "17.8 µM (active)"}
{"smiles": "O=C(c1ccccn1)c1ncc(C(F)(F)F)cc1Cl", "activity, negative = inhibition": "17.1%"}
{"smiles": "CCOC(=O)C1CCCN(C(=O)c2cccc(S(=O)(=O)N3CCOCC3)c2)C1", "note": "(stereo unspecified)", "activity, negative = inhibition": "-5.73%"}
{"smiles": "COC(=O)C1=C(C)NC2=C(C(=O)c3ccccc32)C1c1ccc(-c2ccc(C(=O)O)cc2)o1", "note": "(stereo unspecified)", "Potency": "3.16 µM (active)"}
{"smiles": "COc1c2c(cc3occ(-c4ccc5c(c4)OCO5)c(=O)c13)OC(C)(C)C=C2", "Potency": "14.1 µM (active)"}
{"smiles": "O=C(CNC(=O)c1ccccc1)NCC(=O)OCC(=O)c1ccccc1", "note": "(Bz-Gly-Gly-OPac)", "activity, negative = inhibition": "4.07%"}
{"smiles": "O=C(/C=C\\NCC(=O)c1ccccc1)c1ccccc1", "Potency": "2.51 µM (active)"}
